Targets with a hit are over-represented here; the source holds about 7,900 in all. About 0.6% of all pairs of compound and target were hits. Unmarked numbers belong to inactive results.
How the values were obtained:
Experiment in all cases: log2 fold change, soluble protein after heating vs DMSO (PISA); higher = thermal stabilisation; K562 cells, 10 uM, 30 min; active = over 0.2 and 3.5 SD of the protein, either way, in both replicates (recomputed)
[1] = compound: CC1=C(SC2=C1C(=N[C@H](C3=NN=C(N32)C)CC(=O)N)C4=CC=C(C=C4)Cl)C
In short: (§1)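 Thermal stability values are relative to control samples and come from duplicates. They are expressed as log2 fold changes. For measurement, K562 cells (2×10^6 cells/mL) received 10 μM compound for 30 min, and aliquots were heated for 3 min over 48°C-58°C, pooled, and extracted at 4°C in PBS with 0.5% NP-40. Soluble protein, the supernatant after 21,000xg for 90 min, was quantified by TMTpro 16plex LC-MS/MS with equalised channel sums.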

[2] = compound: CC1=C2C(=CC=C1)N=C(N(C2=O)C3=CC=CC=C3C)CN4C=NC5=C(N=CN=C54)N
In short: as §1

[3] = compound: c1ccc([C@@H]2C[C@H]2NC2CCNCC2)cc1
In short: as §1

[4] = compound: Cc1sc2c(c1C)C(c1ccc(Cl)cc1)=N[C@@H](CC(=O)OC(C)(C)C)c1nnc(C)n1-2
In short: as §1

[5] = compound: C1=CC=C(C=C1)[C@H](COC2=CC3=C(C=C2)NC(=O)N3)NC(=O)C4=CC=CN(C4=O)CC5=CC(=C(C=C5)F)F
In short: as §1

Sequence of UniProt P07948 (P07948 whole entry, looked up): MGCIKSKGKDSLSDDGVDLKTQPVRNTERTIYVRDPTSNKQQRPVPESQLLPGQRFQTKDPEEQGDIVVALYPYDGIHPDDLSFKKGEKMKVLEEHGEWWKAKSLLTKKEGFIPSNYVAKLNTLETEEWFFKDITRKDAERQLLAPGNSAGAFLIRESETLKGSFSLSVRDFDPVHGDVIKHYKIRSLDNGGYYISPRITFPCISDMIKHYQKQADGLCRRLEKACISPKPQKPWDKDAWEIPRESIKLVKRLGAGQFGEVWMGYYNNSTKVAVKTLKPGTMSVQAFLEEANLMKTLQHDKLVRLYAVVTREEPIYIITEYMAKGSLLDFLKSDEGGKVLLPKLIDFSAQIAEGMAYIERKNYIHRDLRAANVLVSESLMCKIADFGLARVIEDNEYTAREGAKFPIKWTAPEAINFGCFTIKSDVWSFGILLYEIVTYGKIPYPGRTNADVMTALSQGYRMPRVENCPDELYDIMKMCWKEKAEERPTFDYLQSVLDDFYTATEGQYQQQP
Sequence of UniProt P51884 (P51884 whole entry, looked up): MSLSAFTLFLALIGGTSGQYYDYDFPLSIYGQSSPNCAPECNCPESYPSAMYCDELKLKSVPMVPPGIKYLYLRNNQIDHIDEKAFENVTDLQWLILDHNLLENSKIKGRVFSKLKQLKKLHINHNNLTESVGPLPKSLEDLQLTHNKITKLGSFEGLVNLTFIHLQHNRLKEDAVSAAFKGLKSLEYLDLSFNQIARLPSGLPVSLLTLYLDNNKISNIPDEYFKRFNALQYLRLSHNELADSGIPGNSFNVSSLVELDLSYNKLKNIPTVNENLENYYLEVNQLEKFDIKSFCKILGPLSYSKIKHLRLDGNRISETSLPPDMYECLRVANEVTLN
Sequence of UniProt Q92585 (Q92585 whole entry, looked up): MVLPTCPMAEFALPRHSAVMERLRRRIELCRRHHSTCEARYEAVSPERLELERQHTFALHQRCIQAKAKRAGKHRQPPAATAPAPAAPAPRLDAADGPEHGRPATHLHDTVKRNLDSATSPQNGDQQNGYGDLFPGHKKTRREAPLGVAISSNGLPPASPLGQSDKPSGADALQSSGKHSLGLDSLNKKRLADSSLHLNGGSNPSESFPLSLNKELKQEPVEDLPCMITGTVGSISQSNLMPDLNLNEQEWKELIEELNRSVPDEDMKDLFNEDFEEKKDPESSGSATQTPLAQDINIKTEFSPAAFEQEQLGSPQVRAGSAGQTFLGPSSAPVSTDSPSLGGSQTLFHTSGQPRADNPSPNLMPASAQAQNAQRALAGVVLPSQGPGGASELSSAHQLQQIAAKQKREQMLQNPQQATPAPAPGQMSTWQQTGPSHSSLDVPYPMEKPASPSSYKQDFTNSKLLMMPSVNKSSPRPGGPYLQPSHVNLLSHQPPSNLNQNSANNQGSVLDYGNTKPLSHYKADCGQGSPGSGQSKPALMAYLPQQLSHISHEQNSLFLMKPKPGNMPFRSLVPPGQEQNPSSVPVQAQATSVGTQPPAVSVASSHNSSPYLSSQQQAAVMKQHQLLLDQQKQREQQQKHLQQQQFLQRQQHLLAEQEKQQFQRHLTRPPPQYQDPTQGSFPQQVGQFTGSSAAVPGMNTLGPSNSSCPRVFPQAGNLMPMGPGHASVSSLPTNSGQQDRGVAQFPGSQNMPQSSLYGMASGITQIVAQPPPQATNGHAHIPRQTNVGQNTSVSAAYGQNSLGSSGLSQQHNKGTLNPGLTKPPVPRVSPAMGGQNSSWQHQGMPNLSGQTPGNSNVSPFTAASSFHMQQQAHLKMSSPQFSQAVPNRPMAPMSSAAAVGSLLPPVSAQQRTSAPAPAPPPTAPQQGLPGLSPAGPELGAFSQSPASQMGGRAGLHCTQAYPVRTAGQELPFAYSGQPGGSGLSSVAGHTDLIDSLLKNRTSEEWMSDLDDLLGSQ
Sequence of UniProt P24592 (P24592 whole entry, looked up): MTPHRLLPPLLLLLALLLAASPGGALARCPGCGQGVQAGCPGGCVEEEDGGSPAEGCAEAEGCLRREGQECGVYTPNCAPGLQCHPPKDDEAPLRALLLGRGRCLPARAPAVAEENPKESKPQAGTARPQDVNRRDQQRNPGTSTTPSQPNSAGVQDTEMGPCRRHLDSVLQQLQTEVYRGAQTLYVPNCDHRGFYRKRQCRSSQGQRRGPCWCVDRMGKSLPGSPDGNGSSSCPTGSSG
Sequence of UniProt Q8WYH8 (Q8WYH8 whole entry, looked up): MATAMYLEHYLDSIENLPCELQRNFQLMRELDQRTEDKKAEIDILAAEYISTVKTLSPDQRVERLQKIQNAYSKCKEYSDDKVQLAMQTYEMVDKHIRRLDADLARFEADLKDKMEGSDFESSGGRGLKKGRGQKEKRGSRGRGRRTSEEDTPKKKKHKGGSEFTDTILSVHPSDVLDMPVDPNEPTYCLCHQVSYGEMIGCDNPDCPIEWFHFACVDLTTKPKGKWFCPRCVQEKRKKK
Sequence of UniProt O15243 (O15243 whole entry, looked up): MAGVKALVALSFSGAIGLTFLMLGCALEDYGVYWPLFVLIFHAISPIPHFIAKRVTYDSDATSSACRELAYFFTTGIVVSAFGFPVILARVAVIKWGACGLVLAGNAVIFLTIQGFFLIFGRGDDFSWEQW
Sequence of UniProt O95819 (O95819 whole entry, looked up): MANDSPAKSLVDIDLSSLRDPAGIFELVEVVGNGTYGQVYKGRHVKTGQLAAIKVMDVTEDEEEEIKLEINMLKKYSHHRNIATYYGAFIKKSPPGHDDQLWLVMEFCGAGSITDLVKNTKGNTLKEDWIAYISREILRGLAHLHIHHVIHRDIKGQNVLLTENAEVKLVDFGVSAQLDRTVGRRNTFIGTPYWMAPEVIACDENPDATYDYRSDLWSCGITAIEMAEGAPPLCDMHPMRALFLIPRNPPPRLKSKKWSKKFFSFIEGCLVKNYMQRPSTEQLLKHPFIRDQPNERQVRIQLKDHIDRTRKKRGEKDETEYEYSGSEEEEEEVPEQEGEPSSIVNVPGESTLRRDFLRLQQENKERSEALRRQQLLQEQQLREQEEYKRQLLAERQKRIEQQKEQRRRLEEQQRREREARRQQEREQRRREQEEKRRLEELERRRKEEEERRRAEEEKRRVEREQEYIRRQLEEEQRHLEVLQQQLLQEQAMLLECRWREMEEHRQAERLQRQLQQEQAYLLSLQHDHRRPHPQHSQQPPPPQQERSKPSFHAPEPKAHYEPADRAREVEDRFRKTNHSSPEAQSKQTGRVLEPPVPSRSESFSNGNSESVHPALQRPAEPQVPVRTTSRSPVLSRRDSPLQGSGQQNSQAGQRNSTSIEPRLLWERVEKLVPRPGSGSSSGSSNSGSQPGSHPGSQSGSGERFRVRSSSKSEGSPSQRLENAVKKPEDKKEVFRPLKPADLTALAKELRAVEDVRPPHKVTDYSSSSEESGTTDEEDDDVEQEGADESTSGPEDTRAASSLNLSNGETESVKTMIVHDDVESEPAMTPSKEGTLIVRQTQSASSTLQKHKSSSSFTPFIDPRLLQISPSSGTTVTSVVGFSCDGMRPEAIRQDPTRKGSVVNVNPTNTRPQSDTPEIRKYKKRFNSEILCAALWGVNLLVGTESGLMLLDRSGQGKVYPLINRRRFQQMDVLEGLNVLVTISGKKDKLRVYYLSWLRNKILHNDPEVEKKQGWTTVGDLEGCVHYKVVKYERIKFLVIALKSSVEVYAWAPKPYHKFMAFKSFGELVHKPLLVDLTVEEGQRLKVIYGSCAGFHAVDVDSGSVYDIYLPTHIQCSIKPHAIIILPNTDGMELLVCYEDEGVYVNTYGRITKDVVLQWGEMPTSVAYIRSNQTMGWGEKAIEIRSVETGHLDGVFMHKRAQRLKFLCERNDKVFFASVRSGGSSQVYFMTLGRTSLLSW
Sequence of UniProt Q92551 (Q92551 whole entry, looked up): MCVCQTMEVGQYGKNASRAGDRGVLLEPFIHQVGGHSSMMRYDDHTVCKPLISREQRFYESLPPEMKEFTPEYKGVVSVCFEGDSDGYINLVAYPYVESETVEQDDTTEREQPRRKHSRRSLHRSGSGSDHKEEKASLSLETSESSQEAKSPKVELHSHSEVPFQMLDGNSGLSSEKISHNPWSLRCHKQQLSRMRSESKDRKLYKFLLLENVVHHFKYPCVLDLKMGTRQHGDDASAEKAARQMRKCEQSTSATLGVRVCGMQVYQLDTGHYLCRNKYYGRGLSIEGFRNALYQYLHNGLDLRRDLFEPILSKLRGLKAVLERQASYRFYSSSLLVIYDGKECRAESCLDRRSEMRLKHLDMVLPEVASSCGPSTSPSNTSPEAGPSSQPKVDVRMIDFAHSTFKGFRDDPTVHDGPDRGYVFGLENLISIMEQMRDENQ
Sequence of UniProt P17936 (P17936 whole entry, looked up): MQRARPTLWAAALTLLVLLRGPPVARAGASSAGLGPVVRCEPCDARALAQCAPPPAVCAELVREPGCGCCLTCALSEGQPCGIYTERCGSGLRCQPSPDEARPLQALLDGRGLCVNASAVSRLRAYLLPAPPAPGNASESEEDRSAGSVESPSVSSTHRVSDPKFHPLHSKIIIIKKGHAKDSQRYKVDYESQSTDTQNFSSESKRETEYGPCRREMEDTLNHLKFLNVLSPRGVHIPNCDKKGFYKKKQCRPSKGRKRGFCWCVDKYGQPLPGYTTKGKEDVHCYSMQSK

Row | Target | log2 fold change [1] | log2 fold change [2] | log2 fold change [3] | log2 fold change [4] | log2 fold change [5]
1 | MAML1 (UniProt Q92585) | 0.018 | 0.15 | 0.077 | – | –
2 | ING5 (UniProt Q8WYH8) | 0.051 | – | -0.037 | 0.036 | –
3 | LUM (UniProt P51884) | -0.05 | 0.087 | 0.143 | 0.144 | –
4 | LYN isoform 2 (UniProt P07948) | 0.018 | -0.097 | 0.033 | – | –
5 | IGFBP3 isoform 2 (UniProt P17936) | -0.081 | 0.034 | 0.057 | -0.083 | –
6 | IP6K1 (UniProt Q92551) | 0.059 | – | -0.135 | 0.194 | 0.053
7 | LEPROT (UniProt O15243) | -0.022 | – | 0.112 | -0.235 | –
8 | KIF13A isoform 4 (UniProt Q9H1H9) | 0.031 | – | -0.367 | – | –
9 | LRRFIP1 isoform 4 (UniProt Q32MZ4) | -0.204 | – | 0.009 | – | –
10 | KIZ (UniProt Q2M2Z5) | -0.082 | – | 0.453 | – | –
11 | ITPRID2 (UniProt P28290) | – | 0.106 | – | – | –
12 | MAP4K4 isoform 6 (UniProt O95819) | 0.177 | 0.049 | 0.076 | -0.037 | –
13 | IGFBP6 (UniProt P24592) | 0.018 | 0.011 | 0.01 | – | –
